High-throughput results: PubChem, National Center for Advancing Translational Sciences (NCATS)
FMDV antiviral: blocks foot and mouth disease virus; Potency, µM (titrated, usually from 57.9 µM), hits mostly inhibitors; FMDV antiviral cell-based qHTS; AID 1159524; actives 1.2% (n = 410,000); calls by dose curve; tested in HEK293T cells; further: read-out not given here; nearly all actives have a fitted effect of over 45% in size
AmpC no deterg: blocks E. coli AmpC beta-lactamase in detergent-free assay | AmpC nitrocefin hydrolysis, absorbance 480 nm, 0.0001% Triton | Potency, µM (series often up to 57.1 µM), most hits filed as inhibitors | AID 485341 | actives 0.52% (n = 330,000) | P00811; further: nearly all actives have a fitted effect of over 20% in size
Target sequence (P00811 whole entry, looked up): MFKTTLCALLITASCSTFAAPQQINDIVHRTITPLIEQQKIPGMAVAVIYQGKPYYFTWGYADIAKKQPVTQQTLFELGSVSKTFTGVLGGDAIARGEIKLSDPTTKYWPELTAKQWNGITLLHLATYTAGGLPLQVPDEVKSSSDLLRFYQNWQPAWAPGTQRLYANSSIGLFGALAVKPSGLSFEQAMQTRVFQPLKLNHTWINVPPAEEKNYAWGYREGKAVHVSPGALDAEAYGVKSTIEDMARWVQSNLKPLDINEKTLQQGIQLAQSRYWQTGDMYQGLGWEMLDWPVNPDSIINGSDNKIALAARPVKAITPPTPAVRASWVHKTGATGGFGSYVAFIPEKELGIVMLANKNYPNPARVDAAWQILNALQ
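20 mM phosphate pH 7.0 + 0.01% (detergent screen) or 0.0001% Triton X-100; 5.3 nM AmpC reagent; cpd preinc 15 min RT; nitrocefin (800 uM stock) to start; A480 q20 s × 4 min; Activity was normalised to no-enzyme and no-compound control wells.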
AmpC detergent: blocks E. coli AmpC beta-lactamase in detergent assay | AmpC hydrolysis of nitrocefin, absorbance 480 nm, 0.01% Triton | Potency, µM (titrated, usually from 114 µM), actives largely listed as inhibitors | actives 0.041% (n = 370,000) | AID 485294; further: nearly all actives have a fitted effect of over 25% in size
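AmpC (5.3 nM in the dispensed reagent) in 20 mM phosphate pH 7.0 with 0.01% (detergent screen) or 0.0001% Triton X-100 was preincubated with compounds for 15 min at room temperature. Nitrocefin was then added from an 800 uM solution, and hydrolysis was followed at 480 nm.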
AMA1 RON2 block: inhibitors of Plasmodium falciparum AMA1-RON2 interaction; Potency, µM (highest dose often 58.2 µM), actives largely listed as inhibitors; AlphaScreen AMA1-biotinylated RON2 peptide binding; actives 0.2% (n = 360,000); further: nearly all actives have a fitted effect of over 45% in size
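AMA1 (3D7) with his tag at 25 nM final met compounds first, then biotinylated RON2 peptide at 25 nM; detection used donor plus acceptor beads, 10 µg/mL apiece, read by AlphaScreen after 30 min at room temperature.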
Sm TGR inh: inhibitors of Schistosoma mansoni thioredoxin glutathione reductase; purified TGR, DTNB reduction, TNB absorbance 405 nm; Q962Y6; actives 3% (n = 360,000); Potency, µM (doses to about 114 µM), hits mostly inhibitors; further: nearly all actives have a fitted effect of over 60% in size
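First, TGR (20 nM dispensed) and NADPH were mixed with compound. Second, a 15 min room-temperature incubation followed. Third, further NADPH and then DTNB were added to start the reaction. Finally, TNB absorbance was monitored kinetically.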
Large screens that a line does not name were inactive. A selection: hits, their analogues and other compounds. The true share with any hit is near 4.1%. Unless noted, the call rests on the fitted dose curve; in most records, active means well fitted curve in the direction sought with a large enough effect; inconclusive means small, poorly fitted or top-dose-only effect, or another doubt; inactive means no such curve, though single readings can be large; an effect the other way counts as inactive or inconclusive.

CCC(c1nnc(SCc2nc3ccccc3s2)n1Cc1ccccc1)N(C)C (centres undefined)	none
OCCCc1ccc(O)c(O)c1	Sm TGR inh 3.5µM
COCc1nnc(NC(=O)c2ccc(S(=O)(=O)N(C)c3ccccc3)cc2)o1	AmpC no deterg 40µM, AmpC detergent inconclusive
COC1C=CC=C(C)C(=O)NC2=CC(=O)C(N)=C(CC(C)CC(OC)C(O)C(C)C=C(C)C1OC(N)=O)C2=O (centres undefined)	FMDV antiviral 10µM (no result: AmpC no deterg, AmpC detergent, Sm TGR inh)
C/[N+]([O-])=C\c1coc2ccccc2c1=O	none
COc1ccc(-c2cccc(NS(=O)(=O)c3cc(C)c(Cl)cc3C)c2)nn1	AmpC detergent inconclusive (no result: AmpC no deterg, AMA1 RON2 block)
CCS(=O)(=O)Nc1cccc(C2=NN(S(=O)(=O)c3ccc(C)cc3)C(c3ccco3)C2)c1 (centres undefined)	Sm TGR inh inconclusive
CN(CCC1CCCCO1)C(=O)CCc1nnc(Cc2c[nH]c3ccccc23)o1 (centres undefined)	Sm TGR inh 89µM
O=C(c1ccc(Br)o1)N1N=C(c2ccc(Cl)cc2)CC1c1ccco1 (centres undefined)	Sm TGR inh 45µM
CCN(CC)C(=O)Cn1nnc2sc(-c3ccccc3)cc2c1=O	none (no result: AmpC no deterg, AMA1 RON2 block)
O=C(CCN1CCC(c2ccccc2)C1)c1ccccc1 (centres undefined)	none
Cc1ccc(S(=O)(=O)N(C)c2ccc(C(=O)Nc3ccccn3)cc2)cc1	FMDV antiviral inconclusive
CCOC(=O)[C@H]1[C@H]2COc3ccc(OC)cc3[C@@H]2N2C(=O)CN(Cc3ccc(OC)cc3)C(=O)[C@@]12C	Sm TGR inh 50µM
Cc1cccc(N2C(=O)CC(Sc3ncn[nH]3)C2=O)c1 (centres undefined)	Sm TGR inh 7.1µM
CCN1C(=O)/C(=C\C=C2/C=CC=CN2CC)SC1=S	Sm TGR inh inconclusive
Cc1ccc(N(C)C(=O)N2CCN(c3ccccn3)CC2)cc1	AmpC no deterg 10µM, AmpC detergent inconclusive
Oc1ccc(Nc2nc(-c3ccc(Cl)cc3)nc3ccccc23)cc1	none (no result: AmpC no deterg, AMA1 RON2 block)
CCN1C(=O)/C(=C/C=C2\C=CN(CC)c3ccccc32)SC1=S	FMDV antiviral 13µM, AmpC detergent inconclusive, AMA1 RON2 block inconclusive, Sm TGR inh inconclusive
CCOC(=O)CSc1nc(N)c(C#N)c(-c2ccc(OC)cc2)c1C#N	AmpC detergent inconclusive
OCCCc1nc2n(n1)C(c1ccccc1Cl)C=C(c1cccs1)N2 (centres undefined)	Sm TGR inh 28µM
CCC(=O)n1nc(-c2ccco2)nc1SCc1ccccc1	Sm TGR inh 8.9µM
CN(C)c1ccc(C(c2nnnn2C(C)(C)C)N2CCc3ccccc3C2)cc1 (centres undefined)	Sm TGR inh 11µM (no result: FMDV antiviral, AMA1 RON2 block)
Cc1ccc(C)c(CSc2nc3ccncc3n2CC(=O)Nc2ccc(C)c(C)c2)c1	AmpC no deterg inconclusive, AmpC detergent inconclusive (no result: FMDV antiviral, AMA1 RON2 block)
NC(Cc1c[nH]c2ccc(OCc3ccccc3)cc12)C(=O)O (centres undefined)	Sm TGR inh 11µM
Cc1nc([N+](=O)[O-])cn1CC(=O)c1ccc(F)cc1	none
COc1ccc(Nc2nc(-c3cccc([N+](=O)[O-])c3)nc3ccccc23)cc1	FMDV antiviral 40µM
O=C([C@@H]1C[C@@H](Sc2nc3ccccc3[nH]2)CN1Cc1ccc(Cl)cc1)N1CCN(c2ccccc2F)CC1	none (no result: AmpC no deterg, AmpC detergent, AMA1 RON2 block, Sm TGR inh)
C#CCCc1ccccc1/C=[N+](/C)[O-]	Sm TGR inh 11µM
Cc1ccc(-c2ccccc2)n1-c1ccc(C(=O)O)cc1	Sm TGR inh 50µM
Cc1nc([N+](=O)[O-])c(Br)n1CC(=O)c1ccc(F)cc1	Sm TGR inh 3.2µM
O=C(O)Cc1ccc(O)c(O)c1	AMA1 RON2 block inconclusive, Sm TGR inh 0.89µM
Cc1ccc(S(=O)(=O)N(C)c2ccc(C(=O)Nc3cccc(C)n3)cc2)cc1	FMDV antiviral 25µM
CC(C)(C)n1nnnc1C(c1ccccc1)N1CCc2ccccc2C1 (centres undefined)	AmpC detergent inconclusive, Sm TGR inh 35µM
COc1cc(-c2cnc3ccccc3c2)cc2c1OCCN(C(=O)CCC(=O)c1ccc(F)cc1)C2	none (no result: AmpC no deterg, AmpC detergent, AMA1 RON2 block, Sm TGR inh)
CCC1CCCCN1C(=O)CCc1nnc(Cc2c[nH]c3ccccc23)o1 (centres undefined)	Sm TGR inh 25µM
CC1=C(C#N)C(=O)NC(=O)/C1=C\c1ccc(-c2cc(C)c(C)cc2[N+](=O)[O-])o1	FMDV antiviral inconclusive, AmpC no deterg inconclusive, Sm TGR inh 3.5µM
C(C#CCCCCCCCCC[n+]1ccccc1)#CCCCCCCCCC[n+]1ccccc1	FMDV antiviral 18µM, Sm TGR inh 40µM
COc1ccc(-n2c(=O)c3sc4ccccc4c3n(CC(=O)NCc3ccccc3)c2=O)cc1	Sm TGR inh inconclusive (no result: AmpC no deterg, AMA1 RON2 block)
Cc1ccc(N2C(=O)CC(Sc3ncn[nH]3)C2=O)cc1C (centres undefined)	Sm TGR inh 0.32µM
COc1ccc(-n2c(=O)c(-c3cccs3)nc3cnc(N(C)C)nc32)cc1	none (no result: AmpC no deterg, AmpC detergent, AMA1 RON2 block, Sm TGR inh)
O=C1N=c2ccccc2=C1c1sc(NS(=O)(=O)Cc2ccccc2)nc1O	AmpC no deterg 3.5µM
Cc1nc([N+](=O)[O-])c(Br)n1Cc1ccccc1	Sm TGR inh 2.5µM
O=C(Nc1cc(C(F)(F)F)ccc1Cl)c1cnn(-c2ccccc2)c1-n1cccc1	FMDV antiviral 32µM (no result: AmpC no deterg, AMA1 RON2 block)
COc1cc(OC)cc(-c2nc3ccccc3c(=O)n2OC(=O)c2ccccc2C)c1	none
COc1cccc(NC2c3ccccc3C(=O)N2Cc2ccco2)c1 (centres undefined)	Sm TGR inh 40µM
O=C(NCC1(c2ccccc2)CCCC1)c1ccco1	none
CCN1CCN(C(=O)CCc2nnc(CCc3c[nH]c4ccccc34)o2)[C@@H](C)C1=O	Sm TGR inh inconclusive
COc1ccccc1N1CCN(c2nc3ccc(C)cc3n3nnnc23)CC1	none (no result: AmpC no deterg, AMA1 RON2 block)
COc1ccc2c(c1)CC/C(=C/c1ccncc1)C2=O	FMDV antiviral inconclusive, AmpC detergent inconclusive
O=C1CC(N2CCC(n3c(=O)[nH]c4ccccc43)CC2)C(=O)N1Cc1ccccc1 (centres undefined)	none
O=C(NCc1cccnc1)Nc1cccc(C(F)(F)F)c1	AmpC detergent inconclusive
Clc1ccc(C(Cl)(Cl)Cl)c(Cl)c1	Sm TGR inh 2.8µM
CSc1nnc(C)c(=O)n1COC(=O)/C=C/c1ccc2c(c1)OCO2	Sm TGR inh 25µM
COC(=O)[C@]12CCCCC=C1N(Cc1ccco1)C(=O)[C@H](CC(=O)NCc1cccc3ccccc13)C2	none (no result: AmpC no deterg, AmpC detergent, Sm TGR inh)
C=CCOC(=O)C1=C(C)NC(=O)NC1c1ccc(N(C)C)cc1 (centres undefined)	Sm TGR inh 45µM
C=CCOC(=O)C1=C(C)NC(=O)NC1c1ccc(Cl)cc1 (centres undefined)	none
CC1=C(c2ccc(C)c(C)c2)S(=O)(=O)N(Cc2ccc(C(=O)NCc3ccc(C)cc3)cc2)C1=O	none (no result: AmpC no deterg, AMA1 RON2 block)
